Test results published in PubChem BioAssay.
A number with no mark means an inactive call. Entries that show only a call come without a potency. For some of these results: Potency and affinity values are given separately. Active and inactive are the calls of the source. Unless noted, how the calls were made is not given here.

Legend:
[1] = antimalarial activity against Dd2 strain (AID 2302;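 active means growth inhibition above 50% at the single 2 µM test dose, taken to imply half-maximal potency below 2 µM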); settings: P. falciparum Dd2 in RBCs, LDH growth readout, 72 h; at 2 µM; stronger effect = higher value
[2] = HepG2 cytotoxicity, primary screen, cytotoxicity control for P. falciparum antimalarial project, cell-based, ATP luminescence (AID 2303;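 active means inhibition above 50%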); settings: HepG2 viability, 24-48 h, at 10 µM, stronger effect = higher value
[3] = molecular target: L-lactate dehydrogenase (Plasmodium falciparum (isolate CDC / Honduras)) (UniProt Q27743); assay: PfLDH activity inhibition – cell lysate, 3D7 strain, counter-screen for P. falciparum growth inhibition project (AID 2304); settings: P. falciparum 3D7 crude extract, LDH APAD/NBT absorbance; at 2 µM; stronger effect = higher value
L-lactate dehydrogenase (Plasmodium falciparum (isolate CDC / Honduras)), sequence (Q27743 whole entry, looked up): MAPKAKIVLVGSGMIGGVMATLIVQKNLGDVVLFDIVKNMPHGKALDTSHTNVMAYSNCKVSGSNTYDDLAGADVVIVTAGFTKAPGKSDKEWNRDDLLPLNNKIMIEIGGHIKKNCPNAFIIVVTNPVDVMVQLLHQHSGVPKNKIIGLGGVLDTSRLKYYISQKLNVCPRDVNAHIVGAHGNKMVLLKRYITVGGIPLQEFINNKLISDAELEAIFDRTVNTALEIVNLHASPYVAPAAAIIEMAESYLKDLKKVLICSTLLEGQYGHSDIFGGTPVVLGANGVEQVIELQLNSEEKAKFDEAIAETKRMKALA

[4] = inhibition of 3D7 malaria parasite growth – strain 3D7 (AID 2306); settings: P. falciparum 3D7 erythrocytic growth, LDH absorbance, 72 h; at 2 µM; stronger effect = higher value
[5] = molecular target: Calcium-dependent protein kinase 1 (Plasmodium falciparum (isolate 3D7)) (UniProt P62344); assay: PfCDPK1 kinase inhibitors, biochemical, TCAMS library (AID 1159585; cut-off not given, nearly all actives have IC50 up to about 0.98 µM;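 further: inhibitors leave more ATP so luminescence rises with inhibition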); settings: recombinant PfCDPK1, Kinase-Glo ATP depletion luminescence
Calcium-dependent protein kinase 1 (Plasmodium falciparum (isolate 3D7)), sequence (P62344 whole entry, looked up): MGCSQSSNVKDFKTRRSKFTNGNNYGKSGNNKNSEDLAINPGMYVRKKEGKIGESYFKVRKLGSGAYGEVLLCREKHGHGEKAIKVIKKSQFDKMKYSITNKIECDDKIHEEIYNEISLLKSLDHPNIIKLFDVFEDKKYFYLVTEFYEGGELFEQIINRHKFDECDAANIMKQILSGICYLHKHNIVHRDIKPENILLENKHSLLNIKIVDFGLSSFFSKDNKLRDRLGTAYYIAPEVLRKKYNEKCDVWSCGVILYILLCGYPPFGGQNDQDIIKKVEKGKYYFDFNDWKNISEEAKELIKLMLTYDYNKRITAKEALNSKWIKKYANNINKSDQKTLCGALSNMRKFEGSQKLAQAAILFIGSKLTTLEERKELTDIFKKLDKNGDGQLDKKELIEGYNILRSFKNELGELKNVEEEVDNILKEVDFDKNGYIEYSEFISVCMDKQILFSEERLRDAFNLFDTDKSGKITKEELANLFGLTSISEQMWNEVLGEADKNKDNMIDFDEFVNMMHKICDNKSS

[6] = molecular target: Plasmodium falciparum protein kinase 6 (PK6, PF3D7_1337100) (UniProt Q8IDW1); assay: PfPK6 kinase inhibitors, biochemical, TCAMS library (AID 1159586); settings: recombinant PfPK6, Kinase-Glo ATP depletion luminescence
Plasmodium falciparum protein kinase 6 (PK6, PF3D7_1337100), sequence (Q8IDW1 1-305): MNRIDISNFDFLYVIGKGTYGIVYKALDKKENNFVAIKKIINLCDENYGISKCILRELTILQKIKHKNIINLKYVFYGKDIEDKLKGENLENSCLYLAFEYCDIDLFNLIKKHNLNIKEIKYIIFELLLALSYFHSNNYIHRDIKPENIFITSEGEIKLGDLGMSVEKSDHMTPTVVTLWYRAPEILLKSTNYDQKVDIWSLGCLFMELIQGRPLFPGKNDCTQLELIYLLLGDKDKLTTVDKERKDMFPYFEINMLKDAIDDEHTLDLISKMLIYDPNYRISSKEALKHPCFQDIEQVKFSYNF

[7] = molecular target: Protein kinase 7 (PK7), Plasmodium falciparum 3D7 (PF3D7_0213400) (UniProt Q7YTF7); assay: inhibition of Plasmodium PK7 catalytic activity – biochemical, TCAMS antimalarial set, Kinase-Glo luminescence (AID 1159587); settings: recombinant PfPK7, Kinase-Glo ATP depletion luminescence
Protein kinase 7 (PK7), Plasmodium falciparum 3D7 (PF3D7_0213400), sequence (Q7YTF7 1-343): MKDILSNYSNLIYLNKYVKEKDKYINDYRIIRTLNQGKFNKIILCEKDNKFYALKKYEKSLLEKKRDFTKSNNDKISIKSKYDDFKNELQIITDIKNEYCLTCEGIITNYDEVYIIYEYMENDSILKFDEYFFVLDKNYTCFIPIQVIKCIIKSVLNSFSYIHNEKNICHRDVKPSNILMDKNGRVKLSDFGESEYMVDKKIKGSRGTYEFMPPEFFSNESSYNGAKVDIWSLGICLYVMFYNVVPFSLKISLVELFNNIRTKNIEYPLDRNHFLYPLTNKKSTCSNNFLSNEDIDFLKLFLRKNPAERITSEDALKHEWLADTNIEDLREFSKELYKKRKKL

[8] = molecular target: Calcium-dependent protein kinase 4 (Plasmodium falciparum (isolate 3D7)) (UniProt Q8IBS5); assay: PfCDPK4 kinase inhibitors, biochemical, TCAMS library (AID 1159588; cut-off not given, nearly all actives have IC50 up to about 0.91 µM); settings: recombinant PfCDPK4, Kinase-Glo ATP depletion luminescence
Calcium-dependent protein kinase 4 (Plasmodium falciparum (isolate 3D7)), sequence (Q8IBS5 whole entry, looked up): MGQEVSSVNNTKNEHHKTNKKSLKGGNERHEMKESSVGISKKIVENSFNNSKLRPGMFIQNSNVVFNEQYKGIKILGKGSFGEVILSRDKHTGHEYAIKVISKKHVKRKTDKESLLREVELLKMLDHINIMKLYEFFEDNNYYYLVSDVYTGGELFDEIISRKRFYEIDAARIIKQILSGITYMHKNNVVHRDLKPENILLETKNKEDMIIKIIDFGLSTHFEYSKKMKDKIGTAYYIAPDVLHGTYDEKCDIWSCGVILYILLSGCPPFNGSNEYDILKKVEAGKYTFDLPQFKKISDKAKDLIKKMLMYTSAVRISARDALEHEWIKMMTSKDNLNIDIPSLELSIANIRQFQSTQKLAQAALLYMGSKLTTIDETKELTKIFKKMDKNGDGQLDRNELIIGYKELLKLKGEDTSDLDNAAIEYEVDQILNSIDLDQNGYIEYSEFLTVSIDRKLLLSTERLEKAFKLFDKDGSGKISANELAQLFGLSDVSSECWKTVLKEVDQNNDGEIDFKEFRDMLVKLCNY

SMILES	growth inhibition [1]	inhibition [2]	inhibition [3]	growth inhibition [4]	outcome [5]	outcome [6]	outcome [7]	outcome [8]
O=c1cc(NCCCNC(CNCCc2ccccc2)c2cc(Br)cc(Br)c2)[nH]c2ccccc12 (stereo not drawn)	53% (active)	-2%	1%	93% (active)	inactive	inactive	inactive	inactive
Cc1cccc2[nH]c(-c3cccc(-c4ccc(NC(=O)c5cnn6cccnc56)cc4)c3)nc12	73% (active)	99% (active)	-1%	101% (active)	inactive	inactive	inactive	inactive
CCC(C(=O)Nc1ccccc1)n1nc(-c2ccc(C)c(S(=O)(=O)N3CCCCC3)c2)ccc1=O (stereo not drawn)	67% (active)	-2%	4%	85% (active)	inactive	inactive	inactive	inactive
CCc1ccc(NC(=O)c2ccc(CN3CCCN(Cc4cccc(C)c4)CC3)cc2)cc1	-4%	53% (active)	1%	80% (active)	inactive	inactive	inactive	inactive
CC(C)[C@H](NC(=O)c1ccc(O)c(-c2ccc(Cl)c(Cl)c2)c1)C(=O)NC1CCCCCC1	99% (active)	-4%	-2%	99% (active)	inactive	inactive	inactive	inactive
Fc1ccc2nc(-c3ccc(-c4ccc(CNCC5CCCO5)cc4)cc3)[nH]c2c1 (stereo not drawn)	100% (active)	26%	-3%	101% (active)	inactive	inactive	inactive	inactive
Cc1ccc2[nH]c3c(NCCN(C)C)ncnc3c2c1	5%	9%	0%	99% (active)	inactive	inactive	inactive	inactive
COc1ccc(-c2cc(C(=O)Nc3ccc(CCCN(C)Cc4ccc(OC)c(OC)c4)cc3)c3ccccc3n2)cc1	47%	40%	-3%	92% (active)	inactive	inactive	inactive	inactive
COc1ccc(-c2cc(-c3nc4ccc(CN)cc4[nH]3)c(=O)n(C)c2)cc1OC	56% (active)	-12%	4%	85% (active)	inactive	inactive	inactive	inactive
FC(F)(F)c1ccc2nccc(NN=Cc3ccccc3Cl)c2c1	83% (active)	-6%	5%	101% (active)	inactive	inactive	inactive	inactive
Cc1nc(N)nc(N)c1C#CC1CCCC1	2%	68% (active)	4%	96% (active)	inactive	inactive	inactive	inactive
CN1CCCN(c2ccnc3cc4c(cc23)N(C(=O)c2ccc(Cl)cc2Cl)CC4)CC1	51% (active)	6%	-2%	100% (active)	inactive	inactive	inactive	inactive
COc1ccc(CN2CCC(NCc3cccc(-n4ccnc4)c3)CC2)cc1	93% (active)	10%	-5%	100% (active)	inactive	inactive	inactive	inactive
Cc1ccc2nc(C)cc(NN=Cc3cccc(Cl)c3)c2c1	98% (active)	12%	2%	102% (active)	inactive	inactive	inactive	inactive
CN(C)c1cccc2c1nc(-c1ccc3c(c1)CCO3)n2CCNCc1ccccc1	85% (active)	6%	0%	99% (active)	inactive	inactive	inactive	inactive
O=C(Cc1cn(-c2ccccc2)nc1-c1ccc(Cl)cc1)Nc1nccs1	8%	9%	1%	88% (active)	inactive	inactive	inactive	inactive
CCCNCc1ccc(-c2ccc(CN(CCOC)C(=O)c3ccccc3)cc2)nc1	25%	16%	-7%	94% (active)	inactive	inactive	inactive	inactive
C=C1C[C@@H](n2cnc3c(NC(=O)c4ccccc4)ncnc32)[C@@H](F)[C@@H]1OC(c1ccccc1)(c1ccccc1)c1ccccc1	97% (active)	16%	-5%	98% (active)	inactive	inactive	inactive	inactive
FC(F)(F)c1ccc2nc(-c3ccc(-c4cccc(CNCCN5CCNCC5)c4)s3)[nH]c2c1	39%	22%	5%	91% (active)	inactive	inactive	inactive	inactive
CCc1c(C(=O)NC2CCC(N3CCC(c4ccccc4OC)CC3)CC2)[nH]c2ccc(OC)cc12 (stereo not drawn)	99% (active)	43%	-5%	101% (active)	inactive	inactive	inactive	inactive
Cc1cccc2[nH]c(-c3ccc(-c4ccc(CN5CCN(C6CCN(C)CC6)CC5)cc4)cc3)nc12	100% (active)	99% (active)	-5%	100% (active)	inactive	inactive	inactive	inactive

SMILES	growth inhibition [1]	inhibition [2]	inhibition [3]	growth inhibition [4]	outcome [5]	outcome [6]	outcome [7]	outcome [8]
CS(=O)(=O)Nc1cccc(-c2cnc3[nH]cc(-c4ccc(C(=O)O)cc4)c3c2)c1	82% (active)	-11%	0%	98% (active)	inactive	inactive	inactive	inactive
CCC(CC)N1C(=O)C(c2ccccc2)(c2ccccc2)N=C1N	61% (active)	14%	-7%	96% (active)	inactive	inactive	inactive	inactive
c1ccc2[nH]c(-c3ccc(-c4ccc(CN5CCN(c6ccncc6)CC5)cc4)cc3)nc2c1	100% (active)	48%	-3%	101% (active)	inactive	inactive	inactive	inactive
CCN(CC)Cc1ccc2c(=O)cc(CCc3cccc(F)c3F)n(CC(=O)N(Cc3ccc(-c4ccc(C(F)(F)F)cc4)cc3)C(C)C)c2c1	63% (active)	82% (active)	-6%	102% (active)	inactive	inactive	inactive	inactive
CCN(CC(C)O)C(=O)c1ccc(-c2cccc(-c3nc4c(C)cccc4[nH]3)c2)cc1 (stereo not drawn)	32%	28%	-2%	100% (active)	inactive	inactive	inactive	inactive
CCCCC1(c2ccc(F)cc2)NC(=O)N(CC(=O)c2cc(C)n(Cc3ccco3)c2C)C1=O (stereo not drawn)	28%	6%	-3%	82% (active)	inactive	inactive	inactive	inactive
Cc1cc(S(=O)(=O)N2CCCCC(c3ccc(C(F)(F)F)cc3)=N2)c(Cl)cc1Cl	97% (active)	17%	0%	97% (active)	inactive	inactive	inactive	inactive
COc1ccc(CN2CCC(CNC(C)c3cccc4ccccc34)CC2)cc1 (stereo not drawn)	26%	58% (active)	-2%	102% (active)	inactive	inactive	inactive	inactive
COc1cc2nc(NCC3CCCO3)n3nc(-c4ccccc4)nc3c2cc1OC (stereo not drawn)	97% (active)	-9%	-7%	92% (active)	inactive	inactive	inactive	inactive
O=[N+]([O-])c1cccc(CNCC2CCN(CCc3ccccc3)CC2)c1	11%	15%	-6%	98% (active)	inactive	inactive	inactive	inactive
Cc1cc(N[C@@H](Cc2ccccc2)C(=O)NC2CCCC2)nc(NCC2CCCCC2)n1	96% (active)	18%	4%	101% (active)	inactive	inactive	inactive	inactive
CC1(C)N=C(N)N=C(N)N1OCCOc1ccc(Cc2ccccc2)cc1	26%	62% (active)	3%	94% (active)	inactive	inactive	inactive	inactive
NC(N)=Nc1nc(CCCCCCCCc2csc(N=C(N)N)n2)cs1	28%	27%	0%	100% (active)	inactive	inactive	inactive	inactive
Cc1cc(C)cc(-n2c(C)cc(C=C3SC(=Nc4ccc(Cl)cc4)NC3=O)c2C)c1	97% (active)	12%	-7%	97% (active)	inactive	inactive	inactive	inactive
Cc1cc(NC(=O)c2coc3cc(F)c(N4C[C@@H](C)N(C)[C@@H](C)C4)cc23)ccc1-n1ccnc1	42%	-9%	-3%	96% (active)	inactive	inactive	inactive	inactive
COc1ccc2c(NN=Cc3ccc(OC)c4ccccc34)cc(C)nc2c1	99% (active)	3%	-4%	101% (active)	inactive	inactive	inactive	inactive
Cc1cc(N[C@@H](Cc2ccccc2)C(=O)NCc2cccc(F)c2)nc(NCCc2ccc(F)cc2)n1	69% (active)	0%	-2%	99% (active)	inactive	inactive	inactive	inactive
Cc1cccc2[nH]c(-c3ccc(-c4cccc(NCc5cn6cccnc6n5)c4)cc3)nc12	63% (active)	9%	-3%	94% (active)	inactive	inactive	inactive	inactive
O=C(Nc1ccc(-c2nc3ccccc3[nH]2)cc1)c1ccc(S(=O)(=O)N2CCc3ccccc32)cc1	34%	32%	3%	102% (active)	inactive	inactive	inactive	inactive
CO/C(=C\C=C\c1cc2cc(Cl)c(Cl)cc2[nH]1)C(=O)NCCCNC12CC3CC(CC(C3)C1)C2	76% (active)	29%	-2%	99% (active)	inactive	inactive	inactive	inactive
